This is an account of results in PubChem BioAssay (Tox21).

A number with no mark means an inactive call. Records with an inconclusive call do not appear. The source made the active and inactive calls. Unless noted, the call rests on the fitted dose curve; in most records, active means well fitted curve in the direction sought with a large enough effect in the repeat runs; inconclusive means weak or mixed curves; inactive means no such curve, though single readings can be large; an effect the other way counts as inactive or inconclusive.

Experiment [1] in a line: qHTS assay for small molecules that induce genotoxicity in human embryonic kidney cells expressing luciferase-tagged ATAD5 (AID 651632). Further: nearly all actives have a fitted effect of over 15% in size. Further: potency means the concentration at half of the fitted maximal effect. The method, boiled down:
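DMSO vehicle served as the control. HEK293T reporter cells, 16 hr at 37C, then 30 min Amplite at room temperature; ATAD5 induction is measured as luciferase activity.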
A general note: In qHTS, concentration-response curves come from the screen itself.

Experiment [2] can be described thus: qHTS assay for small molecule agonists of the p53 signaling pathway - cell viability (AID 651633; calls by dose curve;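 further: p53RE-bla HCT reporter cells with a stable beta-lactamase p53 reporter; series mostly up to about 83 µM; nearly all actives have a fitted effect of over 30% in size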). The method, boiled down:
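p53RE-bla cells were treated with compound for 16 hours at 37 C. Cytotoxicity was then measured as CellTiter-Glo luminescence after 30 min at room temperature.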

A short description of experiment [3]: qHTS assay for small molecules that induce genotoxicity in human embryonic kidney cells expressing luciferase-tagged ATAD5 - cell viability (AID 651634; calls by dose curve; further: nearly all actives have a fitted effect of over 25% in size). An outline of the steps: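 Here HEK293T cells with the ATAD5 luciferase reporter are incubated with test compounds for 15.5 hr, and cytotoxicity is then gauged by measuring protease activity in live cells using fluorescence.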

A short description of experiment [4]: qHTS assay for small molecule disruptors of the mitochondrial membrane potential - cell viability (AID 720634; calls by dose curve;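 further: human HepG2 liver cancer cells; series mostly up to about 83 µM; nearly all actives have a fitted effect of over 20% in size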). The method, boiled down:
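Viability of HepG2 cells is scored from ATP content by luminescence; cells are exposed to compound for 1 hr at 37 C and 5% CO2, then dosed with m-MPI dye before the CellTiter-Glo reagent.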

The nature of experiment [5]: qHTS assay for small molecule disruptors of the mitochondrial membrane potential (AID 720635). An outline of the steps: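 HepG2 cells exposed to compound 1 hr at 37C, then Mito-MPS dye 30 min. Ratio read of aggregate (540/590 nm) versus monomer (490/535 nm) fluorescence.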
The nature of experiment [6]: qHTS assay to test for compound auto fluorescence at 590 nm (red) in HepG2 cells (AID 720674). An outline of the steps:
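HepG2 cells, 2,000 per well in MEM with 10% FBS, attached overnight at 37 C, then got 23 nL compound or DMSO. After 1 hr at 37 C, 5% CO2, red fluorescence was read at 540/590 nm against Rose Bengal sodium as reference.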

Experiment [7] can be described thus: qHTS assay to test for compound auto fluorescence at 535 nm (green) in HepG2 cells (AID 720675).
Experiment [8] in a line: qHTS assay to test for compound auto fluorescence at 460 nm (blue) in HEK293 cells (AID 720678). An outline of the steps:
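HEK293 cells (2,000 per well, medium with 10% dialyzed FBS) attached for 4-5 hr at 37C, then received compound and stood overnight at 37C, 5% CO2. Blue fluorescence was read at Ex/Em 405/460 nm and expressed relative to triamterene.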

Experiment [9] can be described thus: qHTS assay to test for compound auto fluorescence at 590 nm (red) in HEK293 cells (AID 720679). The method, boiled down:
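HEK293 cells (2,000/well, medium with 10% dialyzed FBS) attached for 4-5 hr at 37C, received 23 nL compound and were incubated overnight at 37C, 5% CO2. Red fluorescence was then read at 540/590nm Ex/Em, referenced to Rose Bengal sodium.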

Experiment [10] in a line: qHTS assay to test for compound auto fluorescence at 535 nm (green) in HEK293 cells (AID 720680).
Experiment [11] is described as follows: qHTS assay to test for compound auto fluorescence at 460 nm (blue) in HEK293 cell free culture (AID 720681). The method, boiled down: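 Compounds were added to cell-free DMEM with 10% FBS and fluorescence read directly. The blue channel used 405 nm excitation and 460 nm emission, with triamterene as the reference fluorophore.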
Experiment [12] can be described thus: qHTS assay to test for compound auto fluorescence at 535 nm (green) in HEK293 cell free culture (AID 720682). The method, boiled down:
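Using fluorescein as calibrant, autofluorescence was quantified at 485/535 nm in cell-free DMEM containing 10% FBS after pintool addition of compound or vehicle.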

A short description of experiment [13]: qHTS assay to test for compound auto fluorescence at 590 nm (red) in HEK293 cell free culture (AID 720683). An outline of the steps: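 Cell-free wells of DMEM with 10% FBS received compound, and intrinsic fluorescence was read at excitation/emission 540/590 nm. Values expressed as equivalence to Rose Bengal sodium.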
A short description of experiment [14]: qHTS assay to test for compound auto fluorescence at 590 nm (red) in HepG2 cell free culture (AID 720684). The method, boiled down: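 Rose Bengal sodium served as the reference for red signal. Test compounds were dispensed into serum-containing MEM (10% FBS) without cells, and plates were read at 540/590 nm.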
The nature of experiment [15]: qHTS assay to test for compound auto fluorescence at 460 nm (blue) in HepG2 cell free culture (AID 720685). The method, boiled down: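 Cell-free plates of MEM plus 10% FBS received 23 nL compound or DMSO vehicle; blue-channel (405/460 nm) intensity scored against triamterene as reference fluorophore.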
Experiment [16] in a line: qHTS assay to test for compound auto fluorescence at 535 nm (green) in HepG2 cell free culture (AID 720686).
Experiment [17] in a line: qHTS assay to test for compound auto fluorescence at 460 nm (blue) in HepG2 cells (AID 720687). An outline of the steps:
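HepG2 cells in MEM with 10% FBS, attached overnight at 37 C, were exposed to compound or DMSO for 1 hr at 37 C, 5% CO2. Blue fluorescence was read at 405/460 nm, with triamterene as reference fluorophore.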

Experiment [18] concerns the target Glucocorticoid receptor (Homo sapiens) (UniProt P04150). The experiment can be described thus: qHTS assay to identify small molecule agonists of the glucocorticoid receptor (GR) signaling pathway (AID 720691; active means well fitted activation curve with a large enough effect in the signal ratio in the repeat runs, not every such curve was filed as active; the % refers to the signal ratio). An outline of the steps:
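Compounds in DMSO, alongside positive controls, were added to GR-bla HeLa reporter cells and incubated 18 h at 37 C; GRE-driven beta-lactamase was detected by fluorescence after 2 h with FRET substrate at room temperature.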

Experiment [19] shares this target. In words: qHTS assay to identify small molecule antagonists of the glucocorticoid receptor (GR) signaling pathway (AID 720692; active means well fitted inhibition curve with a large enough effect in the signal ratio in the repeat runs, not every such curve was filed as active; the % refers to the signal ratio). The method, boiled down: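 In a 1536-well cell format, compounds were added 4 h after seeding GR-bla HeLa cells, together with dexamethasone at 5 nM final; reporter activity was measured by FRET-substrate fluorescence following 18 h at 37 C.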
On the % scale 0 is the no-effect control and ±100 the full control effect.

Chain of Glucocorticoid receptor (Homo sapiens) (P04150 whole entry, looked up): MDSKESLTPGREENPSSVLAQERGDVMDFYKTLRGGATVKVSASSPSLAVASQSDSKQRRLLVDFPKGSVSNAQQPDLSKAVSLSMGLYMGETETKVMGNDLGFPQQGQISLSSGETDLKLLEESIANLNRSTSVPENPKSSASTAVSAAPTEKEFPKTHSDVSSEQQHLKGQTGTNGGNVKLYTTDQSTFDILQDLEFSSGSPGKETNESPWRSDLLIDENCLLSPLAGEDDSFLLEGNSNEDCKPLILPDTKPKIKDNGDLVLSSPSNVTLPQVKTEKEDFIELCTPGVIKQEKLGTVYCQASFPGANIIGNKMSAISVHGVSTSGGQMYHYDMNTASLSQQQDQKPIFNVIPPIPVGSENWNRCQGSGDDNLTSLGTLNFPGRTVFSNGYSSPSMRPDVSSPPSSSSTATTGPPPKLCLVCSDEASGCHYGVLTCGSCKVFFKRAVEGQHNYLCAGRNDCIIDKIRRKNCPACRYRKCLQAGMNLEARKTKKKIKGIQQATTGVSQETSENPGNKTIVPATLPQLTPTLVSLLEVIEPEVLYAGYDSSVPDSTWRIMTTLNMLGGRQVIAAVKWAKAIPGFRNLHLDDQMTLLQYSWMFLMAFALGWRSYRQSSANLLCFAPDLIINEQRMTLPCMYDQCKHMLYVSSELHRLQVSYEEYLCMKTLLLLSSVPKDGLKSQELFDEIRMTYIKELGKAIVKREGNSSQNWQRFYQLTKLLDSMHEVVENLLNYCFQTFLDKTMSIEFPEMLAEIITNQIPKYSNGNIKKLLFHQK

Take `c1ccc2cnncc2c1`: the Potency result in experiment [1], in [2], in [3], in [4], in experiment [5] and in [8] was “inactive” throughout. The Potency entry in experiment [11], in experiment [15], in experiment [17], in experiment [18] and in experiment [19] was “inactive” throughout. For the same molecule, the call in experiment [6], in experiment [7], in experiment [9], in experiment [10], in experiment [12] and in experiment [13] was inactive. Also, the molecule was called inactive in [14] and in [16].

As to `C#CC(O)CCCCC` (stereo unspecified), the Potency entry in experiment [1], in experiment [2], in experiment [3], in experiment [4], in [8] and in [11] was “inactive” throughout. In addition, the Potency result in experiment [15] and in experiment [17] was “inactive” in each case. The call in [6], in experiment [7], in [9], in experiment [10], in experiment [12] and in experiment [13] was inactive. Also, the molecule was called inactive in [14] and in experiment [16].

Regarding `c1cc(CN2CCCCC2)cc(OCCCNc2nc3ccccc3s2)c1`, the Potency entry in [1], in experiment [2], in [3], in [4], in experiment [8] and in experiment [11] was “inactive” throughout. Besides, the Potency entry in experiment [15], in [17], in experiment [18] and in experiment [19] was “inactive” in each case. For the same molecule, the outcome in experiment [6], in experiment [7], in experiment [9], in experiment [10], in experiment [12] and in experiment [13] was inactive. Besides, the molecule was classed as inactive in [14] and in experiment [16].

Regarding `CC(C)CCCC(C)CCCC(C)CCCCC(C)CCCC(C)CCCC(C)C` (stereo unspecified), the Potency result in [1], in experiment [2], in [3], in experiment [4], in experiment [8] and in experiment [11] was “inactive” each time. Also, the Potency result in [15], in experiment [17] and in experiment [18] was “inactive” each time. For the same molecule, the molecule was called inactive in experiment [6], in experiment [7], in experiment [9], in experiment [10], in experiment [12] and in [13]. In addition, the outcome in experiment [14] and in [16] was inactive.

On to `CC(C)c1ccc2oc3nc(N)c(C(=O)O)cc3c(=O)c2c1`, for which the Potency in [1] is 4.73 µM (active). Also, the Potency entry in [2], in experiment [3], in [4], in experiment [8], in experiment [11] and in experiment [15] was “inactive” in each case. Further, the Potency entry in [17], in experiment [18] and in experiment [19] was “inactive” throughout. The molecule was called inactive in experiment [6], in [7], in experiment [9], in [10], in experiment [12] and in experiment [13]. Moreover, the molecule was called inactive in [14] and in experiment [16].

As to `CCN1CCCC(OC(=O)C(c2ccccc2)c2ccccc2)C1` (stereo unspecified), the Potency entry in experiment [1], in experiment [2], in [3], in experiment [4] and in experiment [18] was “inactive” throughout. Also, the fluorescence, relative to Rose Bengal in experiment [6] is 0.0398% [at 18.6 µM]. Besides, the results for the fluorescence, % of fluorescein control in experiment [7] and in experiment [16] were 0.107% [at 18.6 µM] and 0.088% [at 18.6 µM], respectively. For the same molecule, the fluorescence, % of triamterene in experiment [8] is 0.0169% [at 18.6 µM]. Also, the fluorescence, % of fluorescent control in experiment [9] was -0.0352% [at 18.6 µM]; in experiment [11], 0.0253% [at 18.6 µM]; in experiment [13], 0.138% [at 18.6 µM]; in experiment [15], -0.0343% [at 18.6 µM]; in experiment [17] it was 0.0078% [at 18.6 µM]. Besides, the fluorescence, % of fluorescein in [10] is -0.0754% [at 18.6 µM]. Further, in experiment [12], the activity change is 0.0002% [at 18.6 µM]. In addition, the fluorescence, % of Rose Bengal in experiment [14] is 0.44% [at 18.6 µM].

For `C=CCOCC(O)CS(=O)(=O)O` (stereo unspecified), the Potency entry in experiment [1], in experiment [2], in experiment [3], in [4], in experiment [8] and in experiment [11] was “inactive” in each case. For the same molecule, the Potency entry in [15] and in experiment [17] was “inactive” each time. Also, the molecule was classed as inactive in experiment [6], in experiment [7], in experiment [9], in experiment [10], in [12] and in [13]. Moreover, the molecule was called inactive in [14] and in experiment [16].
